Consider 13 molecules from PubChem BioAssay.

A short description of assay [1]: HepG2 liver cancer cell viability effects, profiling panel, resazurin fluorescence, 24 h, PK04 Diversity Set (AID 1172). Also: test concentration not given here. Particulars: higher = more signal. For orientation: The colour change of resazurin is a common sign of viable cells or microbes.
Assay [2] can be described thus: basal S. cerevisiae growth modulation, no modifier, primary screen, OD600, strain BY4716, 24 h, basal condition (AID 1173). To be noted: OD600, 24 h, higher = more signal, called active from +8 up or from −8 down.
Assay [3] is described as follows: MM1S myeloma cell viability, profiling panel, resazurin fluorescence, basal, 24 h, PK04 Diversity Set (AID 1174).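 Also: MM1S multiple myeloma cell line; test concentration not given here.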 Particulars: higher = more signal, called active from +8 up or from −8 down.
Assay [4] addresses Dihydroorotate dehydrogenase (quinone), mitochondrial (Plasmodium falciparum (isolate 3D7)) (UniProt Q08210). The assay can be described thus: PfDHODH enzyme inhibitors, primary screen, biochemical, C-terminal His tag, absorbance 600 nm (AID 1175).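 Also: recombinant parasite enzyme with a five histidine tag at its C terminus; test concentration not given here.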 Particulars: DCIP absorbance 600 nm, higher = more signal, called active from +8 up or from −8 down.
A short description of assay [5]: P. aeruginosa biofilm formation inhibitors, primary screen, strain PAO1, LB-PBS medium, absorbance 600 nm (AID 1176). Also: test concentration not given here. To be noted: P. aeruginosa PAO1 growth/biofilm, A600, 12 h; higher = more signal.
Assay [6] is described as follows: S. cerevisiae RM11-1a growth modifiers, primary screen, strain RM11-1a, OD600, basal, 24 h (AID 1177).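 Also: cultures grown under basal conditions with no added stressor; test concentration not given here.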 To be noted: OD600, 24 h, higher = more signal, called active from +8 up or from −8 down.
Assay [7] can be described thus: E. coli acrAB mutant growth effects, primary screen, E. coli filamentation inducers, strain DRC39, OD650, 24 h (AID 1178).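 Also: growth measured as culture turbidity by optical density at 650 nm; test concentration not given here.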 To be noted: higher = more signal, called active from +8 up or from −8 down.
Assay [8] is described as follows: E. coli acrAB mutant growth effects, primary screen, E. coli filamentation inducers, strain DRC39, OD650, 48 h (AID 1179).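 Also: screen aims at cell division blockers that make cells filament.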 To be noted: E. coli DRC39 delta-acrAB growth, higher = more signal, called active from +8 up or from −8 down.
Assay [9] is described as follows: RPMI8226 myeloma cell viability, profiling panel, resazurin fluorescence, basal, 24 h, PK04 Diversity Set (AID 1180).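 Also: RPMI8826 multiple myeloma cell line at 5000 cells per well; test concentration not given here.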 Particulars: higher = more signal.
Assay [10] deals with E3 ubiquitin-protein ligase XIAP (Homo sapiens) (UniProt P98170). The assay can be described thus: XIAP binders, primary screen, biophysical, small-molecule microarray, fluorescence 635 nm (AID 1181).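 Also: score merges 667 nm emission and signal to noise over triplicate slides.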 To be noted: small-molecule microarray binding, higher = more signal.
Chain of E3 ubiquitin-protein ligase XIAP (Homo sapiens) (P98170 whole entry, looked up): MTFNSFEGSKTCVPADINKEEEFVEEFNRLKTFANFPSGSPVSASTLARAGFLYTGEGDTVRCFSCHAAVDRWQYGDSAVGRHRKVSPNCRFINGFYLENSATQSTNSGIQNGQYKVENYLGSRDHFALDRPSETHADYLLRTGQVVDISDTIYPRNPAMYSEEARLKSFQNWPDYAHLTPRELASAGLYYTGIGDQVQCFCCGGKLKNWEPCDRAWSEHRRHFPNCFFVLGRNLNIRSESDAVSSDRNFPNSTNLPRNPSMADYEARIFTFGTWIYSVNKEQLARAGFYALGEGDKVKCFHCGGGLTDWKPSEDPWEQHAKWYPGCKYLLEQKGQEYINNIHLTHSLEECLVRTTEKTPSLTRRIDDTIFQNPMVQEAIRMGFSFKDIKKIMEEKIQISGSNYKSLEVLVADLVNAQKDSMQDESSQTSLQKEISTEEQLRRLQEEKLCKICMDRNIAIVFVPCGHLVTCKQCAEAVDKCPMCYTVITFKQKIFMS

Molecules are shown by their SMILES. Activity calls are given as the source filed them. Unless noted, no rule for the calls is given here.

Chain of Dihydroorotate dehydrogenase (quinone), mitochondrial (Plasmodium falciparum (isolate 3D7)) (Q08210 whole entry, looked up): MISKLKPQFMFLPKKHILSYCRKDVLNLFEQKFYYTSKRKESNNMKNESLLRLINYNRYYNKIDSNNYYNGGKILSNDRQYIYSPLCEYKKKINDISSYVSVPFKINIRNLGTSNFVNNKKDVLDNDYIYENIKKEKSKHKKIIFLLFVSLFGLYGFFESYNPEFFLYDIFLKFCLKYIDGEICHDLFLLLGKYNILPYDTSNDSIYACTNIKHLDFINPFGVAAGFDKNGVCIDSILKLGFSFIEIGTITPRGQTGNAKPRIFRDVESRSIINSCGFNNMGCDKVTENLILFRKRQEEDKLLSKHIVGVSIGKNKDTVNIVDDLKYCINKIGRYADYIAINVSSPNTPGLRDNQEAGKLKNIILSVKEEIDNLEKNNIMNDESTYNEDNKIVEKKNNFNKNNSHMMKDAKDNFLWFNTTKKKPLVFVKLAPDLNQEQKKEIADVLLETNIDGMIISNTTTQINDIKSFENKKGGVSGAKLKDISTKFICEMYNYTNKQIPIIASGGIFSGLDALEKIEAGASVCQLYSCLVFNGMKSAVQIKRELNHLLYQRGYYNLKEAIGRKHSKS

In the case of `O=C1C2C=CC(C(O)C3CC=CCC3)N(n3cnnc3)C2C(=O)N1Cc1ccccc1` (stereo not given), the z-score is -0.854 in assay [1]; 0.0086 (inactive) in assay [2]; -1.16 (inactive) in assay [3]; 0.216 (inactive) in assay [5]; -0.363 (inactive) in [6]; -1.59 (inactive) in assay [7]. The z-score was -1.35 (inactive) in [8] and -1.45 in assay [9]. The figures for the composite z-score in assay [4] and in assay [10] were -0.071 (inactive) and 0.38, respectively.

In the case of `O=C1C[C@@](C(=O)O)(c2ccc([N+](=O)[O-])cc2)[C@@H](c2ccc(CO)cc2I)N1CC12CC3CC(CC(C3)C1)C2`, the z-score was -1.79 in [1]; -4.78 (inactive) in assay [2]; -5.9 (inactive) in assay [3]; 1.34 (inactive) in [5]; -0.326 (inactive) in assay [6]; -0.401 (inactive) in [7]. Further, the values for the z-score in assay [8] and in [9] were -0.0671 (inactive) and -6, respectively. The composite z-score was -1.49 (inactive) in assay [4] and -0.17 in [10].

For `COC(=O)c1nc2oc1CC[C@@H](CO)NC(=O)N(C)Cc1cn(nn1)C[C@H](Cc1ccccc1)NC2=O`, the z-score in assay [1] is 0.395; in [2], -7.59 (inactive); in assay [3], 0.456 (inactive); in assay [5], 0.113 (inactive); in assay [6], 0.219 (inactive); in assay [7] it was 0.0613 (inactive). Further, the values for the z-score in assay [8] and in assay [9] were 0.72 (inactive) and 0.407, respectively. The composite z-score in assay [4] was -0.773 (inactive); in [10] it was -0.117.

Take `CC(c1ccccc1)C(O)C1C=CC2C(=O)N(Cc3ccccc3)C(=O)C2N1n1cnnc1` (stereo not given): the z-score in assay [1] is -0.69; in [2], -6.59 (inactive); in assay [3], -0.652 (inactive); in assay [5], 0.492 (inactive); in assay [6], 0.263 (inactive); in assay [7] it was -0.491 (inactive). Further, the z-score in [8] was -2.39 (inactive); in assay [9] it was -0.161. In addition, the composite z-score in assay [4] was 0.381 (inactive); in assay [10] it was 0.456.

With `O=C1c2ccccc2[C@@]2(Cc3ccccc3N(Cc3ccccc3)C2=O)[C@H](c2ccc(CO)cc2)N1Cc1ccccc1C(F)(F)F`, the z-score is -0.897 in [1]; -0.614 (inactive) in assay [2]; -1.28 (inactive) in [3]; 0.127 (inactive) in [5]; 0.349 (inactive) in assay [6]; 0.225 (inactive) in assay [7]. For the same molecule, the z-score is 0.429 (inactive) in assay [8] and -0.59 in assay [9]. Also, the composite z-score in [4] was -4.41 (inactive); in [10], -0.148.

In the case of `[N-]=[N+]=NCc1ccccc1[C@H]1OC(c2ccc(OCCCO)cc2)=N[C@@]1(Cc1ccccc1)C(=O)NCC(O)CO` (stereo not given in full), the z-score in [1] is 1.59; in assay [2] it was -0.366 (inactive); in assay [3], -0.327 (inactive); in [5], 2.25 (inactive); in [6], -0.405 (inactive); in [7], -0.329 (inactive). For the same molecule, the z-score was -0.279 (inactive) in [8] and -0.435 in assay [9]. Besides, the figures for the composite z-score in assay [4] and in assay [10] were -0.313 (inactive) and 0.459, respectively.

For the molecule `CCCNC(=O)[C@@]1(C)c2ccccc2C(=O)N(Cc2cc(F)cc(C(F)(F)F)c2)[C@H]1c1ccc(CO)cc1`, the z-score in assay [1] is 1.08; in [2] it was -0.769 (inactive); in assay [3], 1.16 (inactive); in assay [5], -0.164 (inactive); in [6], 0.196 (inactive); in assay [7], 0.249 (inactive). The z-score is 0.113 (inactive) in assay [8] and 1.63 in assay [9]. The composite z-score in assay [4] is 0.134 (inactive); in assay [10], -0.181.

In the case of `C=C(COC)C(=O)CC[C@H](OC(=O)c1cccnc1)c1ccccc1OCCO`, the z-score in assay [1] was -0.577; in assay [2], -0.332 (inactive); in assay [3], -3.06 (inactive); in assay [5], 1.45 (inactive); in assay [6] it was -0.511 (inactive); in assay [7] it was -0.438 (inactive). For the same molecule, the values for the z-score in assay [8] and in [9] were -0.285 (inactive) and -2.92, respectively. Besides, the figures for the composite z-score in assay [4] and in assay [10] were -0.414 (inactive) and -0.0143, respectively.

Regarding `O=C1C2C=CC(C(O)c3ccc(Br)cc3)N(n3cnnc3)C2C(=O)N1Cc1ccccc1` (stereo not given), the z-score in [1] was -0.009; in assay [2] it was -17.1 (active); in assay [3], -0.381 (inactive); in [5], -0.184 (inactive); in assay [6], -23 (active); in assay [7], -0.999 (inactive). The z-score is -1.96 (inactive) in [8] and -0.396 in assay [9]. Moreover, the composite z-score was -1.37 (inactive) in assay [4] and 1.33 in assay [10].

For the molecule `NC(=O)NCC#Cc1ccc2c(c1)[C@]1(C(=O)N2)[C@H](C(=O)NC[C@H](O)c2ccccc2)[C@H]2C(=O)O[C@H](c3ccccc3)[C@H](c3ccccc3)N2[C@@H]1c1ccccc1OCCO`, the z-score is 0.217 in assay [1]; 0.328 (inactive) in assay [2]; 0.56 (inactive) in assay [3]; 1.08 (inactive) in assay [5]; 0.915 (inactive) in [6]; 1.01 (inactive) in assay [7]. In addition, the z-score was 0.0227 (inactive) in assay [8] and 0.225 in [9]. In addition, the composite z-score is 0.833 (inactive) in assay [4] and 0.0864 in [10].

In the case of `[N-]=[N+]=NCc1ccccc1C[C@]1(C(=O)NCC(O)CO)COC(c2ccc(OCCCO)cc2)=N1` (stereo not given in full), the z-score in assay [1] was 0.0117; in assay [2], -1.46 (inactive); in assay [3], -2.31 (inactive); in assay [5], 0.19 (inactive); in assay [6], -0.325 (inactive); in assay [7] it was -0.0949 (inactive). Moreover, the z-score in assay [8] was 0.0564 (inactive); in assay [9], -0.902. Moreover, the figures for the composite z-score in [4] and in [10] were 0.0291 (inactive) and -0.163, respectively.

On to `C=CCNC(=O)[C@H]1[C@@H]2C(=O)O[C@@H](c3ccccc3)[C@@H](c3ccccc3)N2[C@@H](c2ccc(OCCO)cc2)[C@]12C(=O)N(C(=O)OCCOC)c1ccc(C#CC3(O)CCCCCC3)cc12`, for which the z-score in [1] was -0.162; in [2], 1.33 (inactive); in [3], -0.421 (inactive); in assay [5], 1.79 (inactive); in [6] it was 2.43 (inactive); in assay [7] it was -0.129 (inactive). For the same molecule, the z-score in assay [8] was 1.16 (inactive); in assay [9], 0.393. The composite z-score is -1.08 (inactive) in assay [4] and -0.0999 in assay [10].

In the case of `CCCC[C@H]1OB(O)C[C@H]2C1=C(COc1ccccc1)C[C@H]1C(=O)N(Cc3ccccc3)C(=O)[C@H]12`, the z-score is 0.552 in assay [1]; -1.91 (inactive) in [2]; 0.804 (inactive) in assay [3]; -0.802 (inactive) in assay [5]; -0.0955 (inactive) in assay [6]; 0.875 (inactive) in [7]. The z-score in [8] is -0.281 (inactive); in assay [9], 0.421. Also, the composite z-score was -1.25 (inactive) in [4] and 0.0617 in assay [10].
